NPSR antagonist = qHTS Assay for Antagonists of the Neuropeptide S Receptor: cAMP Signal Transduction; Potency, µM (top dose mostly 38.3 µM), actives largely listed as inhibitors; CHO-NPSR cells, cAMP TR-FRET, antagonist mode; AID 1461, 2008; 1% of 220,000 active; further: nearly all actives have a fitted effect of over 50% in size
RXFP1 agonist = qHTS Assay for Agonists of the Relaxin Receptor RXFP1 | Potency, µM (highest dose often 57.5 µM), usual class: activators | Relaxin receptor 1 (Homo sapiens), Q9HBX9 | 0.3% of 370,000 active | HEK293T-RXFP1 cAMP TR-FRET, 30 min; response scale: percent of porcine relaxin response, buffer zero | AID 2676, 2010; further: nearly all actives have a fitted effect of over 60% in size
Target sequence (Q9HBX9 whole entry, looked up): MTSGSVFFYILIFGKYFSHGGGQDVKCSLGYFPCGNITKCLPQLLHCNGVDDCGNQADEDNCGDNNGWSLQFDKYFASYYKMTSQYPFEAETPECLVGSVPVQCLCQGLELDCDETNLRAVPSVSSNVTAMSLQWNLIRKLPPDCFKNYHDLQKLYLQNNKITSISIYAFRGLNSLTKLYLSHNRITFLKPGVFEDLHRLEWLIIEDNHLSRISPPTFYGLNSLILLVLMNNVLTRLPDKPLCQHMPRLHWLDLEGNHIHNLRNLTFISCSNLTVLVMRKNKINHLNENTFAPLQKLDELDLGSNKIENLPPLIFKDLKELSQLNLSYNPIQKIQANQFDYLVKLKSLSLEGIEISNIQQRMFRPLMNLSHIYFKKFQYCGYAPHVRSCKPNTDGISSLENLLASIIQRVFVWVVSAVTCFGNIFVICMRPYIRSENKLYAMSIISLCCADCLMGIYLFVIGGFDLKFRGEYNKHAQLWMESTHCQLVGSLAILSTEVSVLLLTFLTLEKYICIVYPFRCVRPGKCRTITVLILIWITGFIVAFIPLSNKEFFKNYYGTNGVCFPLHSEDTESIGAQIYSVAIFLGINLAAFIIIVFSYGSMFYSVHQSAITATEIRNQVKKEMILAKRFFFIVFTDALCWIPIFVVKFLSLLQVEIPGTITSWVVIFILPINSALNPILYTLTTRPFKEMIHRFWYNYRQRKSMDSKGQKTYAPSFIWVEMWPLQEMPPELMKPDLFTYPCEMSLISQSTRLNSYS
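HEK293T cells stably expressing RXFP1 were pretreated with the PDE4 inhibitor Ro 20174, exposed to compounds for 30 min at 37C, lysed, and cAMP was read by TR-FRET. Data normalized to buffer (basal) and 29 nM porcine relaxin (100%).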
Giardia killer = Small Molecules that selectively kill Giardia lamblia: qHTS; 0.15% of 340,000 active; Giardia lamblia trophozoite viability; activity change, % at 7.66 µM, hits read low; AID 540267, 2011; in the data active means activity change below about -80%; inconclusive means between about -30% and that limit;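 further: parasites exposed to compound for two days anaerobically before the ATP read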
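Giardia lamblia trophozoites (100 cells/well) were incubated with compounds for 48 h at 37 deg C under anaerobic conditions. Viability was read as ATP content by one-step luminescence after 15-30 min at room temperature.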
BRCA1 expr up = qHTS Assay to Identify Small Molecule Activators of BRCA1 Expression. MCF7-BRCA1-FFLuc reporter, luminescence, 48 h; response scale: scaled: vehicle 0%, 10 µM genistein 100%. Potency, µM (series often up to 46.1 µM), most hits filed as activators. 1.1% of 380,000 active. AID 624202, 2012; further: nearly all actives have a fitted effect of over 80% in size
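Cells: MCF7-BRCA1-FFLuc, 2000/well. Exposure: 48 h, 37 °C, 5% CO2. Read: luminescence, 15 min post-substrate. Controls: genistein 10 microM (maximal activation), DMSO (neutral).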
RXFP1 antagonist = qHTS Assay for Antagonists of the Relaxin Receptor RXFP1; HEK293-RXFP1, relaxin-stimulated cAMP HTRF, 30 min; hits give low values; activity change, negative = inhibition, % at 57.5 µM; 0.59% of 350,000 active; AID 1259400, 2018;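 active means activity change of -60% or lower, but not beyond a set lower limit; inconclusive means change between -60% and -40%, or beyond the set limit; inactive means change above -40%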
IL2 activator = qHTS of IL-2 Activators; 0.065% of 360,000 active; IL-2 activation reporter assay, cell-based qHTS; stimulated with anti-CD3/CD4/CD28 beads; in transgenic mouse T cells; AID 652025, 2013; activation, % (series mostly up to about 46 µM); in the data active means activation above about 50%; inconclusive means mostly about 30% to 49%
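Unstimulated transgenic mouse T cells, 750 per well, received compound and, after 60 minutes, anti-CD3/anti-CD4 bead plus anti-CD28 stimulation. EGFP and DsRed were quantified after 18 hours.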
Large screens that a line does not name were inactive. The list is not random: actives were taken first. Their share in the collection is about 1.9%. Unless noted, the call rests on the fitted dose curve; in most records, active means well fitted curve in the direction sought with a large enough effect; inconclusive means small, poorly fitted or top-dose-only effect, or another doubt; inactive means no such curve, though single readings can be large; an effect the other way counts as inactive or inconclusive.

O=c1c(C(c2ccccc2)c2c(O)sc3ccccc3c2=O)c(O)sc2ccccc12	NPSR antagonist 10µM
CCOc1cc(CNCCCN2CCOCC2)cc(Br)c1OCc1ccccc1Cl	NPSR antagonist inconclusive, RXFP1 antagonist -92
COc1ccc(/C=N/NC(=O)c2cccnc2)cc1COc1ccc([N+](=O)[O-])cc1	RXFP1 antagonist -85
CN(C(=O)c1ccc2c(c1)OCCO2)c1c(N)n(Cc2ccccc2)c(=O)[nH]c1=O	none (no result: NPSR antagonist)
CC(=O)Nc1ccc(C(=O)COC(=O)C2CC2C)c(F)c1 (stereo not given)	BRCA1 expr up 6.3µM (no result: NPSR antagonist)
COc1ccccc1OCc1cc(C(=O)N2CC3C[C@@H]4CC2C[C@H](C3)C4)no1	BRCA1 expr up 7.94µM, RXFP1 antagonist inconclusive (no result: NPSR antagonist)
CCOC(=O)c1cc(-c2ccccc2)n(CCC(=O)Nc2ccc(C(F)(F)F)cc2)c1C	RXFP1 antagonist -67 (no result: NPSR antagonist, Giardia killer, BRCA1 expr up, IL2 activator)
CC1CCc2c(C(=O)Nc3nccs3)csc2C1 (stereo not given)	BRCA1 expr up 13µM
CC1(C(=O)N/N=C/c2c(F)c(F)c(F)c(F)c2F)CC1(Cl)Cl (stereo not given)	RXFP1 antagonist -67.6 (no result: NPSR antagonist, RXFP1 agonist)
O=c1c2ccccc2sc2ccccc12	BRCA1 expr up inconclusive (no result: NPSR antagonist, RXFP1 agonist)
CN(C)c1ccc(-c2nc3cc(N)ccc3o2)cc1	RXFP1 agonist 28µM, Giardia killer inconclusive, BRCA1 expr up inconclusive (no result: NPSR antagonist)
Cc1oc(-c2ccc(-c3ccccc3)cc2)nc1CN1CCN(CC(=O)N(C)C)CC1	BRCA1 expr up 8.91µM
CCOC(=O)c1c(-c2ccccc2Cl)csc1NC(=O)CSc1nc(C)cc(=O)[nH]1	RXFP1 antagonist -80
CC1(C)CC(=O)C2=C(C1)NC(Nc1nc3ccccc3o1)=NC2c1ccccc1 (stereo not given)	none (no result: NPSR antagonist, RXFP1 agonist, RXFP1 antagonist, IL2 activator)
Cc1ccc(/C=C/C(=O)c2ccccc2O)cc1	none
CCOc1cc(CNCCO)cc(Br)c1OCc1ccccc1Cl	RXFP1 antagonist -74
CCOC(=O)c1cc(C(=O)Nc2ccc(C)c(F)c2)nn1C	BRCA1 expr up 10µM
O=C(Nc1cccc2cccnc12)c1ccc(Br)cc1	none (no result: NPSR antagonist, RXFP1 agonist, RXFP1 antagonist, IL2 activator)
COCCOCC(OC)OC	none (no result: NPSR antagonist, RXFP1 agonist, Giardia killer, BRCA1 expr up, IL2 activator)
O=C(Nc1cccc(C(=O)OCc2cc(=O)n3c4c(sc3n2)CCCC4)c1)c1cccc(F)c1	none (no result: NPSR antagonist, Giardia killer, BRCA1 expr up, IL2 activator)
S=C(c1ccc(-c2cccc(Cl)c2)o1)N1CCOCC1	BRCA1 expr up 3.5µM
O=C1CN(c2ccccc2)C(=S)N1C(=O)c1ccccc1	BRCA1 expr up 7.1µM (no result: NPSR antagonist)
CN1CCN(C(=O)c2cc(COc3ccccc3)on2)[C@@H](c2ccccc2)C1	BRCA1 expr up 5.01µM (no result: NPSR antagonist)
CCCCC1=CC2=C(c3ccco3)C(=O)C(C)(OC(=O)c3ccc(OC)cc3)C(=O)C2=CN1CC(C)C (stereo not given)	NPSR antagonist 10µM, RXFP1 agonist 16µM (no result: RXFP1 antagonist)
CCCc1nc2ccc(C)cn2c1Cc1ccc(C)cc1	BRCA1 expr up 7.1µM (no result: NPSR antagonist, RXFP1 agonist, Giardia killer, RXFP1 antagonist)
Cc1ccc(-n2c(=O)c3c(c4cc(C)ccc4n3C)n(CC(=O)Nc3ccc(F)cc3)c2=O)cc1	none (no result: NPSR antagonist, Giardia killer, RXFP1 antagonist, IL2 activator)
CC(=O)c1ccc(C2CC34CNS(=O)(=O)C3CC2O4)cc1 (stereo not given)	none (no result: NPSR antagonist, RXFP1 agonist, BRCA1 expr up, RXFP1 antagonist, IL2 activator)
Cc1ccc(-n2nnc3c(=O)oc4ccccc4c32)cc1	NPSR antagonist inconclusive, RXFP1 antagonist -89
O=C(O)C(Cc1ccc(O)cc1)N1C(=O)c2c(Cl)c(Cl)c(Cl)c(Cl)c2C1=O (stereo not given)	RXFP1 antagonist -61.5 (no result: NPSR antagonist, RXFP1 agonist)
CCCC(=O)Nc1ccc(C(=O)COC(=O)C2CC2C)cc1 (stereo not given)	BRCA1 expr up 11µM (no result: NPSR antagonist)
Cc1ccc(C)c(OCc2nc3ccccc3[nH]2)c1	BRCA1 expr up 3.16µM
CC(C)CC(NC(=O)c1ccc(Cl)cc1)C(=O)OCC(=O)c1ccc2c(c1)NC(=O)CO2 (stereo not given)	NPSR antagonist 10µM
COc1cc(-c2nc(Cn3nnc(C(=O)Nc4cccc(Cl)c4)c3C)c(C)o2)cc(OC)c1OC	none (no result: NPSR antagonist, Giardia killer, RXFP1 antagonist, IL2 activator)
CCC(=O)C1CCCN(C(=O)CCc2nnc(-c3ccc4c(c3)OCO4)o2)C1 (stereo not given)	none (no result: NPSR antagonist)
O=S(=O)(c1ccc(-c2nc3ccccc3s2)cc1)N1CCCC1	BRCA1 expr up 2.51µM
CC(C)Sc1ncnc2c1oc1ccccc12	none
Cc1cc(C(=O)CN2C(=O)C(=O)N(CC(C)C)C2=O)c(C)n1C1CC1	BRCA1 expr up 3.2µM (no result: NPSR antagonist)
CCCC/C=C/[C@@H](c1ccccc1)C1COC(=O)CC1O (stereo not given in full)	none (no result: NPSR antagonist, RXFP1 agonist, BRCA1 expr up, RXFP1 antagonist, IL2 activator)
O=C(CS(=O)(=O)c1ccccc1)c1cc2cc(F)ccc2oc1=O	RXFP1 antagonist -72.4 (no result: NPSR antagonist)
O=S(=O)(c1ccc2ncsc2c1)N1CCN(c2nc(-c3cccs3)nc3ccccc23)CC1	none (no result: NPSR antagonist, RXFP1 agonist, RXFP1 antagonist, IL2 activator)
O=C(CC1SC(=O)N(c2ccccc2)C1=O)Nc1ccc(Cl)cc1 (stereo not given)	RXFP1 antagonist -70.3
COc1ccc(S(=O)(=O)N2CCN(c3nc(-c4cccs4)nc4ccccc34)CC2)cc1OC	none (no result: NPSR antagonist, RXFP1 agonist, RXFP1 antagonist, IL2 activator)
Cc1c(C#N)c(O)[nH]c(=O)c1N=Nc1ccc(Br)cc1C(=O)O	none (no result: NPSR antagonist)
CS(=O)(=O)c1ccc(C(=O)OCC(=O)NCC2CCCO2)cc1[N+](=O)[O-] (stereo not given)	none (no result: NPSR antagonist, RXFP1 agonist, RXFP1 antagonist, IL2 activator)
O=C(c1cccc(Cl)c1)N1c2nc(-c3ccco3)nn2C2(CCCCC2)[C@@H]2CCCC[C@@H]21	none (no result: NPSR antagonist, Giardia killer, BRCA1 expr up, IL2 activator)
O=C(O)c1ccc2c(c1)C(=O)N([C@@H](Cc1ccc(O)cc1)C(=O)O)C2=O	none (no result: NPSR antagonist, Giardia killer, BRCA1 expr up, RXFP1 antagonist, IL2 activator)
N#C/C(=C1\SCC(c2ccccc2Cl)S1)n1ccnc1 (stereo not given)	none (no result: NPSR antagonist, RXFP1 agonist, Giardia killer, BRCA1 expr up, IL2 activator)
O=C(CS(=O)(=O)c1ccccc1)c1cc2ccccc2oc1=O	none (no result: NPSR antagonist)
O=C(CCCc1ccccc1)N1CCN(C2CCCCC2)CC1	BRCA1 expr up 5µM (no result: NPSR antagonist)
Cc1ccc(CNc2ccc3c(c2)ncn3C)cc1	BRCA1 expr up 5µM
COc1ccccc1C(=O)N1c2ncnn2C2(CCCCC2)[C@@H]2CCCC[C@@H]21	none (no result: NPSR antagonist, Giardia killer, BRCA1 expr up, IL2 activator)
O=C(NCCc1nc2ccccc2n1CCCOc1ccccc1)C1CCCCC1	none (no result: NPSR antagonist, RXFP1 agonist, RXFP1 antagonist, IL2 activator)
O=C(C[n+]1csc2ccccc21)c1ccc(O)c(O)c1	none (no result: NPSR antagonist, RXFP1 agonist, Giardia killer, RXFP1 antagonist, IL2 activator)
COC(=O)Nc1ccc2c(c1)ncn2C1CCCCC1	none
CC(C)OC(=O)c1cc(C(=O)OC(C)C)cc([N+](=O)[O-])c1	RXFP1 antagonist -71 (no result: NPSR antagonist, RXFP1 agonist, Giardia killer, BRCA1 expr up, IL2 activator)
COc1ccc(/C(N)=N/OC(=O)Cc2cccs2)cc1OC	none

Compound activity (PubChem BioAssay)
